Sampled rows, rich in hits. Any-hit rate of the full collection: about 4.1%.
ssDAF-12 act: activators of S. stercoralis DAF-12 nuclear receptor; HEK293 ssDAF-12/GRIP1 lit1-tk-luc reporter, luminescence; % of 3 µM dafachronic acid response; activation, % at 6.8 µM; 1% of 370,000 active; AID 652126;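 active = activation above the mean over all tested compounds plus 3 SD, cut at about 0.9% in these data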;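 note: 0% = DMSO-only wells and 100% = 3 µM delta7-dafachronic acid wells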
hcDAF12 agonist: activators of H. contortus DAF-12 nuclear receptor; AID 652067; activation, % at 6.8 µM; 1.4% of 370,000 active; HEK293 hcDAF-12 lit1-tk-luc reporter, luminescence; 0% DMSO, 100% Δ7-dafachronic acid;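 active = activation above the mean of all tested compounds plus 3 SD, cut at about 5.5% in these data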;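 note: 100% = response to 3 µM Δ7-dafachronic acid high control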
DAX1 inh-1: inhibitors of DAX1 repression of SF-1 activated StAR promoter; HEK293T StAR-luciferase reporter, SF-1/DAX-1 repression relief; inhibition, % at 6.8 µM; 1.1% of 370,000 active; AID 652010;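 active = inhibition above the mean over all tested compounds plus 3 SD, cut at about 3.6% in these data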;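 note: 0% = DAX-1 cells with DMSO and 100% = cells lacking DAX-1 with DMSO; higher inhibition means more luminescence from relief of DAX-1 repression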
DAX1 inh-2: NR0B1 (DAX1) inhibition; inhibition, % at 6.75 µM; P51843; HEK293 Gal4-DAX1 luciferase reporter, luminescence; 0.99% of 340,000 active;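 active = inhibition above the mean over all tested compounds plus 3 SD, cut at about 4.2% in these data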;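 note: 0% = DAX1-transfected cells with DMSO and 100% = empty-vector control cells with DMSO; inhibition shows as a rise in luminescence from relieved DAX1 repression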
hgDAF-12 ag: agonists of H. glycines DAF-12 nuclear receptor; HEK293 GAL4-hgDAF12 UAS-luciferase reporter, agonist luminescence; normalized to butyrate control; activation, % at 6.8 µM; 1.8% of 370,000 active; AID 687014;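 active = activation above a cutoff set at the mean of all screened compounds plus 3 SD, cut at about 10% in these data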;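 note: 0% = DMSO wells and 100% = sodium butyrate wells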
LXR ag: LXR-beta agonism as hcDAF-12 counter-screen; shares compounds with hcDAF12 agonist; HEK293 Gal4-LXR tk-luc reporter, luminescence, 24 h; normalized: DMSO 0%, positive control 100%; activation, % at 6.8 µM; 3,400 tested, under 10 active; AID 743027;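 active = mean percent activation of the reporter above a cutoff set as the average over tested compounds plus their standard deviation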
Target sequence (P55055 whole entry, looked up, the tested form may be a part): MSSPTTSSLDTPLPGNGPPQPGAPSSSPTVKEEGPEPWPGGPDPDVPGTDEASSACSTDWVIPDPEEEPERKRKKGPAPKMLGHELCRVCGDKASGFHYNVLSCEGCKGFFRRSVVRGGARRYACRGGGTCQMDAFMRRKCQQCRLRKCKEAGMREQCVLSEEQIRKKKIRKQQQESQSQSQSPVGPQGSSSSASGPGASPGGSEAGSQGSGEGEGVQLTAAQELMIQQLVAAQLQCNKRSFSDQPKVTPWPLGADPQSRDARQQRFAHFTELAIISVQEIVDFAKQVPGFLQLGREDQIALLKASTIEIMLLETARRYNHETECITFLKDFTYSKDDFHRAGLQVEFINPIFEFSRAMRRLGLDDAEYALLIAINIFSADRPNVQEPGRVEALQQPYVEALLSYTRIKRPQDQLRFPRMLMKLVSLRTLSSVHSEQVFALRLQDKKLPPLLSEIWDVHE
hcDAF12 ag: confirmation of H. contortus DAF-12 agonists; shares compounds with hcDAF12 agonist; HEK293 hcDAF-12 lit1-tk-luc reporter, luminescence; % of Δ7-dafachronic acid response; 61% of 3,400 active; AID 743032; activation, % at 6.8 µM;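 active = mean activation across triplicate tests above the threshold derived from the earlier primary screen, cut at about 5.5% in these data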;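 note: 0% = DMSO only wells and 100% = 3 µM Δ7-dafachronic acid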
* hit, by the source's call; x = no result given.

SMILES	ssDAF-12 act	hcDAF12 agonist	DAX1 inh-1	DAX1 inh-2	hgDAF-12 ag	LXR ag	hcDAF12 ag
Oc1ccc(Cl)cc1CNCC1CCCO1 (stereo unspecified)	-2	0	-1	0	0	x	x
Cc1ccccc1NC(=O)c1c(F)c(F)c(F)c(F)c1F	-1	1	1	0	2	x	x
C#CCNC(=O)C[C@H]1C[C@@]2(C(=O)OC)C(=C[C@H](C3CCCC3)O[C@@H]2C)N(Cc2ccco2)C1=O	-1	0	0	x	-3	x	x
O=C(CSc1nnc(-c2ccncc2)n1-c1ccccc1)Nc1ccc2c(c1)OCCO2	-1	0	0	x	-4	x	x
COC1=C[C@H](C(=O)NC2CCN(Cc3ccccc3)CC2)[C@@]2(C)Cc3ccccc3[C@H]2CC1=O	-2	0	0	x	-1	x	x
O=C1c2ccccc2C(=O)C1c1nccc2ccccc12	4.0*	27*	3	2	18*	2	24*
COc1ccc2c(c1OC)C(=O)N1C(C(=O)O)Cc3c([nH]c4ccccc34)C21 (stereo unspecified)	1	8.8*	1	2	3	0	3
COc1ccccc1CCn1cnc(-c2ccccc2OC)c1CC(C)C	-2	-3	0	x	-2	x	x
CCCCNC(=O)NS(=O)(=O)c1ccc(NC(=O)CSc2ncnc3scc(-c4ccc(C)cc4)c23)cc1	0	3	0	x	4	x	x
C=CCN(CC#Cc1ccc(C)cc1)Cc1ccc(OC)cc1OC	-1	1	-1	x	0	x	x
Cc1ccc(NC(=O)COC(=O)/C=C/c2cccc(Cl)c2)cc1S(=O)(=O)N1CCOCC1	0	8.7*	0	1	0	0	0
COc1ccc(CNC(=O)Cc2c(C(=O)O)[nH]c3ccccc23)c(OC)c1	1.9*	6.9*	0	1	1	0	2
NC(=O)c1c(NC(=O)c2ccccc2)sc2c1CCC2	2.1*	16*	1	4.5*	15*	2	19*
O=C(Nc1ccccn1)c1cc2ccccc2o1	0	10*	3	-4	3	1	13*
Cc1ccc(NCC(=O)N/N=C/c2cc3ccccc3nc2Cl)cc1	2.0*	7.6*	1	1	14*	0	5.6*
CCN(CC)C(=O)CC[C@@H]1CC[C@]2(CCCN(C(=O)C(C)(C)C)C2)O1	-1	-1	-1	x	5	x	x
O=C(NP(=O)(N1CCOCC1)N1CCOCC1)C1=C(N2CCOCC2)/C(=C\c2ccccc2)CC1	-1	2	0	-1	-2	x	x
Cc1csc(=NC(=O)c2ccccc2)n1C	1	3	2	1	10	x	x
CCOC(=O)c1sc(=NC(=O)c2ccc(C)cc2)n(C)c1C	1.2*	9.7*	4	2	11*	1	9.7*
O=C(CSc1cccs1)Nc1ccc2ccccc2c1	-1	-1	0	1	9	x	x
Cc1ccc(NC(=O)N2CC(C)OC(C)C2)cc1[N+](=O)[O-] (stereo unspecified)	0	2	0	x	4	x	x
COc1cc2c(c(OC)c1OC)[C@@]1(c3ccccc3)CCCC[C@H]1[C@@H]2NC(=O)C(F)(F)F	-1	0	0	x	3	x	x
COc1cccc2sc(N(CCCN(C)C)C(=O)c3ccc(S(=O)(=O)N4CCc5ccccc5C4)cc3)nc12	-1	1	0	0	2	x	x
O=C(NCCc1c[nH]c2ccccc12)OCc1cn(Cc2cccc(Cl)c2)nn1	-1	6.6*	0	x	7	0	-1
CN(C)C(=O)Cn1cc(S(=O)(=O)Cc2ccccc2)c2ccccc21	-1	6.6*	0	0	1	0	3
SMILES	ssDAF-12 act	hcDAF12 agonist	DAX1 inh-1	DAX1 inh-2	hgDAF-12 ag	LXR ag	hcDAF12 ag
O=c1c(-c2cccc3ccccc23)[n+]([O-])c2ccccc2n1O	0	7.3*	-1	-2	3	0	5.9*
O=C(OCc1nc2ccccc2s1)c1cnccn1	0	8.2*	1	3	7	1	9.8*
Cc1cc(/C=C2\SC(=S)NC2=O)c(C)n1-c1ccccc1	1.6*	13*	2	x	8	1	13*
Cc1c(/N=C(\[O-])Nc2ccc(Br)cc2)sn[n+]1C	1	7.0*	3	x	11*	2	7.5*
CCCCC(=O)/C=C/n1c(=S)oc2ccccc21	1	6.6*	1	0	8	0	4
Cc1cccc(NC(=S)Nc2cccc3ccccc23)c1	1.4*	7.2*	-1	1	5	0	11*
CCOC(=O)c1cc(NC(=O)c2ccc(Cl)cc2)c(=O)n2c1oc1ccc(Cl)cc12	-1	9.3*	0	-1	4	0	-2
CCCCn1cnc2c(sc3nc4c(cc32)CSC(C)(C)C4)c1=O	0	7.0*	1	3	13*	1	5.6*
O=C(O)c1ccccc1OCc1nc2ccccc2s1	1.2*	9.2*	2	3	10	1	7.2*
Fc1cccc(Cc2c(-c3cccc(Br)c3)nc3ccc(Br)cn23)c1	0	-1	2	x	10	x	x
CN1CCN(c2nc(-c3cccnc3)nc3ccccc23)CC1	-1	-3	-1	1	3	x	x
COCCCNC(=S)N(CCCN(C)C)Cc1cc2cc3c(cc2[nH]c1=O)OCCO3	-1	0	0	3	3	x	x
COc1cccc(Nc2nnc(SCc3nc4ccccc4s3)s2)c1	1	7.0*	0	0	8	1	10*
CC(=O)C1=C(C)N(CC(C)C)C(=S)NC1c1ccc(Br)cc1 (stereo unspecified)	-1	-2	-1	x	-1	x	x
C/C(=N\NC(=O)c1ccccc1)c1c(C)[nH]n(-c2ccccc2)c1=O	0	9.2*	1	4.8*	7	0	-1
CCOC(=O)N/C(N)=N/c1nc2ccccc2s1	0	7.0*	4.2*	0	11*	1	5
O=C(OC12CCCN(C1)/C(=C/c1cccnc1)C2)c1ccccc1 (stereo unspecified)	-2	-5	-2	x	-5	x	x
C(=C\c1ccc2ccccc2n1)/c1ccccc1	1.3*	14*	2	-2	6	1	13*
CCOC(=O)N1CCN(C(=O)C[C@H]2C[C@@]3(C(=O)OC)C(=C[C@H](C4CCCC4)O[C@@H]3C)N(CCc3ccc(OC)c(OC)c3)C2=O)CC1	-1	-3	-2	x	-3	x	x
Brc1cccc(-c2nc3c4ccccc4ccn3c2Cc2ccccc2)c1	1.0*	7.2*	-1	x	1	0	7.4*
COCCCNC(=O)C(=O)C1C(=O)Nc2ccccc21 (stereo unspecified)	0	11*	0	0	0	0	3
